The text below walks through data of PubChem BioAssay (NCATS).

Where “and” joins values, the source holds several entries; their conditions need not be identical. Equal values may be shown once. Inconclusive results are not listed. A structure can be active in one record and inactive in another. Calls of active or inactive are those of the source. Unless noted, the call rests on the fitted dose curve; in most records, active means well fitted curve in the direction sought with a large enough effect; inconclusive means small, poorly fitted or top-dose-only effect, or another doubt; inactive means no such curve, though single readings can be large; an effect the other way counts as inactive or inconclusive.

A short description of test [1]: qHTS profiling of the MIPE4 collection as inhibitors of Plasmodium falciparum (DD2) proliferation (Rep 2) (AID 743346; call rule not given here). As to conditions: P. falciparum Dd2 in erythrocytes, SYBR Green DNA, 72 h; at 28.5 µM unless noted. An outline of the steps: (§1)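 Parasite DNA was quantified by SYBR Green I fluorescence (ex 485, em 535 nm) after overnight lysis in saponin/Triton buffer at room temperature. Cultures at 0.3% parasitemia and 2.5% hematocrit were first exposed to compound for 72 h at 37 C; signals were normalised to artemisinin (0.29 uM) and vehicle wells.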
Background: Quantitative high-throughput screening tests each substance at several concentrations.

Test [2] is described as follows: qHTS profiling of the MIPE4 collection as inhibitors of Plasmodium falciparum (HB3) proliferation (AID 743347; call rule not given here;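 further: plate controls were DMSO vehicle wells for no effect and artemisinin wells for full effect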). To be noted: P. falciparum HB3 in erythrocytes, SYBR Green DNA, 72 h; at 28.5 µM unless noted. Put shortly: as §1
The nature of test [3]: High-throughput drug toxicity screening in the BPDCN cell line Gen2.2 (AID 1224824; call rule not given here;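 further: cells exposed to compounds for 48 h before reading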). To be noted: Gen2.2 BPDCN cells; at 45.8 µM (top of the series) unless noted. Put shortly: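 Gen2.2 cells, 500 per well in phenol red-free RPMI with 10% FBS, exposed to compounds 48 h at 37 C, 5% CO2; viability by CellTiter-Glo luminescence. Percent activity scaled to DMSO (100%) and 9.2 uM bortezomib final (0%).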

Test [4] is described as follows: High-throughput drug toxicity screening in the BPDCN cell line Cal-1 (AID 1224825; call rule not given here). To be noted: Cal-1 BPDCN cell viability, qHTS; at 45.8 µM (top of the series) unless noted. Put shortly:
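Percent activity derived from CellTiter-Glo luminescence, scaling DMSO to 100% and 9.2 uM final bortezomib to 0%. BPDCN Cal-1 cells (500/well, RPMI plus 10% FBS) incubated with compounds 48 hours at 37C before reading.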

The nature of test [5]: qHTS assay for measurement of the activity of small molecule inhibitors on Zika virus induced Caspase-3 activity in human iPSC derived neural progenitor cells (hNPCs) (AID 1224857). Further: % of control where 0% means no effect; nearly all actives have a fitted effect of over 65% in size. An outline of the steps: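 Percent inhibition of virus-induced caspase-3/7 luminescence (Caspase-Glo), scaled between uninfected cells and Zika-infected cells. hNPCs received compound 1 hr before ZIKV at 2 FFU/cell, with 6 hours infection at 37 C.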

Test [6] is described as follows: qHTS assay for measurement of the activity of small molecule inhibitors on Zika virus induced Caspase-3 activity in human astrocytoma cells (AID 1224859).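 Further: plate controls were ZIKV-infected untreated cells for no effect and uninfected cells for full effect.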 Put shortly:
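Luminescent caspase-3/7 read-out (30 min reagent, room temperature) in human SNB-19 cells infected 6 h with ZIKV (2 FFU/cell) after 1 h compound pre-incubation; Data were normalised to uninfected and infected wells.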

Test [7] can be described thus: qHTS Screen of the MIPE 4.0 Collection Against Ewings Sarcoma (RDES) (AID 1259252). Further: nearly all actives have a fitted effect of over 35% in size. Further: potency means the concentration at half of the fitted maximal effect. An outline of the steps: (§2)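 Cells plated in serum-containing RPMI (5% FBS) and treated with compound dilutions for 48 h. Readout luminescent viability; normalization relied on vehicle (no inhibition) and media-only columns (full inhibition).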
The nature of test [8]: qHTS Screen of the MIPE 4.0 Collection Against Ewings Sarcoma (TC71) (AID 1259253). Further: nearly all actives have a fitted effect of over 40% in size. Further: potency means the concentration at half of the fitted maximal effect. Put shortly: as §2
Test [9] in a line: qHTS Screen of the MIPE 4.0 Collection Against Ewings Sarcoma (TC32) (AID 1259256). Further: nearly all actives have a fitted effect of over 45% in size. Further: potency means the concentration at half of the fitted maximal effect. An outline of the steps: as §2
Test [10] can be described thus: P-glycoprotein substrates identified in KB-8-5-11 adenocarcinoma cell line, qHTS therapeutic library screen (AID 1346987). Further: nearly all actives have a fitted effect of over 65% in size. Further: potency means the concentration at half of the fitted maximal effect. Put shortly:
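In this qHTS, P-gp-rich KB-8-5-11 cells received library compounds across a concentration range. Viability was quantified by luminescence after 72 h at 37 degree C.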

A short description of test [11]: qHTS Screen of the MIPE 4.0 Collection Against Ewings Sarcoma (EW8) (AID 1259255). Further: nearly all actives have a fitted effect of over 35% in size. Further: potency means the concentration at half of the fitted maximal effect.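 On viability: 100% = DMSO-treated cells and 0% = medium-only wells without cells.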 An outline of the steps: as §2
The nature of test [12]: P-glycoprotein substrates identified in KB-3-1 adenocarcinoma cell line, qHTS therapeutic library screen (AID 1346986). Further: nearly all actives have a fitted effect of over 60% in size. As to conditions: KB-3-1 parental cells viability, CellTiter-Glo, 72 h; at 44.5 µM (top of the series). Put shortly:
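Dose-response cytotoxicity, KB-3-1 vs P-gp-high KB-8-5-11, no colchicine in assay medium. Read: CellTiter-Glo at 72 h.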

The nature of test [13]: qHTS assay to identify small molecule inhibitors of chordoma cells - UCH-1 (AID 1259355). Further: on the % scale 0 is the no-effect control and ±100 the full control effect; nearly all actives have a fitted effect of over 55% in size. An outline of the steps:
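800 cells/well, overnight attach; compounds pinned at 15 concs, then auranofin/camptothecin/doxorubicin/rubitecan/topotecan combo added; 48hr 37 C, 5% CO2; CellTiter-Glo, 30min RT, luminescence.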

Test [14] can be described thus: qHTS assay to identify small molecule inhibitors of chordoma cells - UCH-2 (AID 1259356). Further: on the % scale 0 is the no-effect control and ±100 the full control effect.
Test [15] in a line: Identifying Small Molecule Inhibitors of Pancreatic Cancer Stem Cells (SN12C, Adherent) (AID 1259358).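 Further: potency means the concentration at half of the fitted maximal effect; cell survival measured after 48 h of compound exposure.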 Put shortly: (§3)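 Pre-formed 14-day tumor spheroids or adherent cells dosed and incubated 48 h, 37C, 5% CO2. Viability assessed by CellTiter-Glo.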
Test [16] can be described thus: Identifying Small Molecule Inhibitors of Pancreatic Cancer Stem Cells (Panc1, Spheroid) (AID 1259359).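 Further: potency means the concentration at half of the fitted maximal effect; compound exposure lasted 48 h before reading.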 To be noted: Panc1 spheroid cancer stem cell viability. An outline of the steps: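 Endpoint: ATP-based luminescence, 48 h drug exposure. Bortezomib at 9.2 uM final as full-kill control; DMSO vehicle as negative control; activity normalized between vehicle and cell-free wells.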

Test [17] is described as follows: Identifying Small Molecule Inhibitors of Pancreatic Cancer Stem Cells (A278, Adherent) (AID 1259361).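 Further: viability read after 48 h compound exposure; nearly all actives have a fitted effect of over 35% in size.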 Put shortly: as §3

In the case of `Nc1nc(=S)c2[nH]cnc2[nH]1`, the parasite growth, % of control (lower = inhibition) in test [1] worked out at 51.3%. The growth, % of control in test [2] amounted to 216%. In test [3], the cell viability, % of control (lower = more cytotoxic) worked out at 51.9%. Moreover, in [4], the viability (% of control) worked out at 7.77%. In addition, the Potency result in [5] and in test [6] was “inactive” in each case. Besides, the Potency was 935 nM (active) in test [7]; 935 nM (active) in [8]; 526 nM (active) in test [9]; 5.8 µM (active) and 1.18 µM (active) in test [10].
As for `CNS(=O)(=O)CCc1ccc2[nH]cc(C3CCN(C)CC3)c2c1`, the parasite growth, % of control (lower = inhibition) in test [1] was found to be 92.8%. This compound showed a growth, % of control in test [2] of 92.7%. Besides, the cell viability, % of control (lower = more cytotoxic) in test [3] is 238%. Further, the viability (% of control) in test [4] was 23.9%. For the same compound, the Potency result in test [5], in test [6] and in [10] was “inactive” throughout. For the same compound, the results for the Potency in test [7], in test [8] and in test [11] were 372 nM (active), 235 nM (active) and 2640 nM (active), respectively. For the same compound, the outcome in test [12] was inactive.
`CCC(=O)O[C@]1(C(=O)SCF)[C@H](C)C[C@H]2[C@@H]3C[C@H](F)C4=CC(=O)C=C[C@]4(C)[C@@]3(F)[C@@H](O)C[C@@]21C`: the parasite growth, % of control (lower = inhibition) in [1] was 44.9%. Further, the growth, % of control in test [2] amounted to 87.8%. In addition, the cell viability, % of control (lower = more cytotoxic) in [3] was 84.3%. In test [4], the viability (% of control) is 52.2%. Further, the Potency entry in test [5], in test [6], in test [8], in [11], in [13] and in test [14] was “inactive” throughout. In test [10], the Potency result is “inactive”. Further, in test [7], the Potency was 16600 nM (active). Besides, the result in [12] was inactive.
Turning to `COc1cc2ncnc(Nc3cccc(Cl)c3)c2cc1OC`, the parasite growth, % of control (lower = inhibition) in [1] turned out to be 24.1%. The compound also showed a growth, % of control in test [2] of 4.11%. Also, the cell viability, % of control (lower = more cytotoxic) in test [3] is 115%. Also, the viability (% of control) in [4] worked out at 39.5%. The Potency result in test [5] and in test [6] was “inactive” in each case. Also, the Potency in [7] was 118 nM (active); in [8], 4180 nM (active); in test [10], 8.33 µM (active) and 16.4 µM (active).
For the compound `CN1CCCC(n2nc(Cc3ccc(Cl)cc3)c3ccccc3c2=O)CC1` (stereo not drawn), the parasite growth, % of control (lower = inhibition) in test [1] amounted to 7.67%. The compound further yielded a growth, % of control in [2] of 2.79%. Besides, the cell viability, % of control (lower = more cytotoxic) in test [3] worked out at 9.12%. Moreover, the viability (% of control) in test [4] came out at 7.4%. In addition, the Potency result in [5], in test [6], in [13], in [14] and in [10] was “inactive” throughout. The values for the Potency in test [7], in test [8] and in test [11] were 1050 nM (active), 2640 nM (active) and 8330 nM (active), respectively.
Turning to `CNNCc1ccc(C(=O)NC(C)C)cc1`, the parasite growth, % of control (lower = inhibition) in test [1] was 68.8%. Besides, in test [2], the growth, % of control worked out at 68.9%. Besides, the cell viability, % of control (lower = more cytotoxic) in test [3] worked out at 284%. The viability (% of control) in test [4] was 78.4%. In addition, the Potency result in test [5], in test [6], in test [8], in test [11], in test [9] and in test [13] was “inactive” in each case. For the same compound, the Potency result in test [14] and in test [10] was “inactive” in each case. In addition, in [12], the result was inactive.
Regarding `COc1cc([C@@H]2c3cc4c(cc3[C@H](O)[C@H]3COC(=O)[C@H]23)OCO4)cc(OC)c1OC`, the parasite growth, % of control (lower = inhibition) in test [1] is 10.2%. Moreover, the cell viability, % of control (lower = more cytotoxic) in test [3] was 7.94%. The viability (% of control) in test [4] was 8.85%. For the same compound, the Potency result in test [5], in test [6], in test [8], in [11] and in test [14] was “inactive” in each case. The Potency was 18.7 nM (active) in test [15]; 2.1 nM (active) in [16]; 130 nM (active) and 11.8 nM (active) in [10]. In [17], the IC50 (viability decrease) is 14.8 nM (active).
In the case of `COc1ccccc1OCC(O)COC(N)=O` (stereo not drawn), in test [1], the parasite growth, % of control (lower = inhibition) was determined as 142%. Besides, the growth, % of control in test [2] turned out to be 111%. In addition, the cell viability, % of control (lower = more cytotoxic) in [3] is 109%. Moreover, the viability (% of control) in test [4] was 124%. The Potency entry in [5], in [6], in test [7], in test [8], in test [11] and in test [13] was “inactive” throughout. The Potency entry in [14] and in [10] was “inactive” in each case.
Take `O=S(=O)(c1cccc2cnccc12)N1CCCNCC1`: the cell viability, % of control (lower = more cytotoxic) in [3] was found to be 21.4%. The viability (% of control) in test [4] turned out to be 94.6%. The Potency result in test [5], in test [6], in [11], in test [9], in test [14] and in test [10] was “inactive” throughout. Besides, the Potency in test [7] was 26400 nM (active). Further, the outcome in test [12] was inactive.
As to `C[C@@H](CN1CC(=O)NC(=O)C1)N1CC(=O)NC(=O)C1`, in [1], the parasite growth, % of control (lower = inhibition) came to 105%. In [2], this compound showed a growth, % of control of 65.5%. Moreover, the cell viability, % of control (lower = more cytotoxic) in [3] is 147%. The viability (% of control) in [4] was determined as 14.7%. Moreover, the Potency entry in test [5], in test [6], in [7], in [8] and in test [14] was “inactive” throughout. The Potency in [11] was 18700 nM (active); in test [10], “inactive and 18.7 µM (active)”.
